TGFb inhibitor – inhibitors of TGF-b signaling; Potency, µM (titrated, usually from 46.1 µM), inactives show at the top dose activity, negative = inhibition, actives largely listed as inhibitors; HepG2 CAGA-GFP TGF-b/SMAD3 reporter, GFP fluorescence, 18 h; TGF-beta stimulated, 500 pg/mL final; actives 1.2% (n = 410,000); also: potency is read from the fitted curve at half-maximal effect; % is scaled to controls: 0 for no effect and ±100 for the full control effect; nearly all actives have a fitted effect of over 65% in size
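TGF-beta reporter screen: HEPG2 CAGA-GFP, 1% FBS, 500 pg/mL TGF-beta final, 18 h; per-cell GFP summed per well; curves fitted and categorized by class.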
TDP1 cell CPT – growth inhibition of DT40 Tdp1-/-;hTDP1 cells with camptothecin (screen for TDP1 inhibitors). actives 12% (n = 420,000). Potency, µM (top dose mostly 46.2 µM), inactives show at the top dose activity change, negative = growth inhibition, most hits filed as inhibitors. AID 686979. chicken DT40 Tdp1-/-;hTDP1 cells + 20 nM CPT, ATP luminescence, 48 h; also: potency is read from the fitted curve at half-maximal effect; % is scaled to controls: 0 for no effect and ±100 for the full control effect; nearly all actives have a fitted effect of over 55% in size
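Cell growth measured by CellTiter-Glo luminescence after a minimum 48 h, 37 C compound exposure with 20 nM CPT in Tdp1-knockout DT40 cells stably expressing hTDP1, seeded 400/well; qHTS titration format.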
DT40 TDP1 no CPT – qHTS for Inhibitors of human tyrosyl-DNA phosphodiesterase 1 (TDP1): qHTS in cells in absence of CPT | DT40 Tdp1-/- hTDP1 cells, no CPT, ATP luminescence, 48 h | Potency, µM (top dose mostly 46.2 µM), for the others: at the top dose activity change, negative = growth inhibition, hits mostly inhibitors | actives 15% (n = 420,000); also: potency is read from the fitted curve at half-maximal effect; % is scaled to controls: 0 for no effect and ±100 for the full control effect; nearly all actives have a fitted effect of over 55% in size
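Camptothecin absent (DMSO only). Human TDP1-complemented DT40 knockout cells, 400 cells/well, 37 °C for minimum 48 hr; ATP measured via CellTiter-Glo, 30 min dark incubation, luminescence.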
TDP1 inh – TDP1 (human) enzyme inhibition; Q9NUW8; recombinant TDP1, AlphaScreen DNA substrate cleavage; Potency, µM (series often up to 130 µM), for inactives: at the top dose activity change, negative = inhibition, usual class: inhibitors; actives 0.28% (n = 350,000); AID 485290; also: potency is read from the fitted curve at half-maximal effect; % is scaled to controls: 0 for no effect and ±100 for the full control effect; nearly all actives have a fitted effect of over 40% in size
Target sequence (Q9NUW8 whole entry, looked up): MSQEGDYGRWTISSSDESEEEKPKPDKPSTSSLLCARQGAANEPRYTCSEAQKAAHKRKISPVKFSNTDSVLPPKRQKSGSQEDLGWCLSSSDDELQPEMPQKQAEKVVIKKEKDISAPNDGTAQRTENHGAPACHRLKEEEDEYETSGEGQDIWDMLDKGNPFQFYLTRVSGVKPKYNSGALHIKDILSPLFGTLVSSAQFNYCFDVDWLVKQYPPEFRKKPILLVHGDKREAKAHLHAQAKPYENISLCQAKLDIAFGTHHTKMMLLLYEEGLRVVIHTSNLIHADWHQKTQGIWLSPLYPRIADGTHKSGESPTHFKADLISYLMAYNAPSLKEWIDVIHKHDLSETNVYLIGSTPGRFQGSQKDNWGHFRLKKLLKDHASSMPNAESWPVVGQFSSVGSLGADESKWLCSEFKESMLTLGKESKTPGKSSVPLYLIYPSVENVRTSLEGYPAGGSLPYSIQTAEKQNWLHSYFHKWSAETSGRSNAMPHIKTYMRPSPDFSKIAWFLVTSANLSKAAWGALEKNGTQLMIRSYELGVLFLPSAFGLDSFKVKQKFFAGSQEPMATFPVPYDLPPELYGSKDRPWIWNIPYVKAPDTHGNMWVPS
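Tdp1 1 nM final; 15 min RT w/ cpd; substrate 15 nM, 5 min; beads 10 ug/ml, 10 min; AlphaScreen read. Neg ctrl: no enzyme.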
HepG2 tox – kills HepG2 cells in TGF-b inhibitor counter-screen; HepG2 CAGA-GFP viability, ATP luminescence, 18 h; Potency, µM (series often up to 46.1 µM), without a hit: at the highest dose activity change, negative = cytotoxicity, usual class: cytotoxic; actives 0.76% (n = 410,000); AID 588856; also: potency is read from the fitted curve at half-maximal effect
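HepG2 CAGA-GFP cells (1000/well, DMEM with 1% FBS) received compound, then TGF-beta at 500 pg/mL final, and were incubated 18 hours at 37 degrees C. Viability was read by CellTiter-Glo luminescence. Media-only wells were set as complete cell-killing and DMSO as no toxicity.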
IL1B secr inh – inhibitors of inflammasome signaling (IL-1 beta secretion); activity change, % at 57.5 µM; AID 743279; THP-1 LPS/ATP IL-1B secretion, AlphaLISA, 16 h; stronger effect = lower value; actives 4.7% (n = 360,000); in the data active = activity change below about -50%; inconclusive = mostly about -30% to -49%; also: % is scaled to controls: 0 for no effect and ±100 for the full control effect
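THP-1 cells pretreated 1 hr with compounds (up to 57.5 uM final), then stimulated with LPS (250 ng/mL final) plus ATP (1.25 mM final); secreted IL-1B measured by AlphaLISA after 16 hr, decreased signal indicating inhibition.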
The depositor's hits bear a star; i = inactive; ? = inconclusive; . = no result shown; [ ] = remark or other dose. Rows were chosen to be rich in hits. Some 18% of all compounds tested hit in one or more screens of this group. Unless noted, calls follow the shape of the dose curve; as a rule, active = well fitted curve in the direction sought with a large enough effect; inconclusive = small, poorly fitted or top-dose-only effect, or another doubt; inactive = no such curve, though single readings can be large; an effect the other way counts as inactive or inconclusive.

SMILES	TGFb inhibitor	TDP1 cell CPT	DT40 TDP1 no CPT	TDP1 inh	HepG2 tox	IL1B secr inh
CCc1nnc(NC(=O)CSc2nc3c([nH]c4ccccc43)c(=O)n2-c2ccc(F)cc2)s1	0%	-20%	?	1%	-2%	.
CC(C)NC(=O)Nc1cccc2c1O[C@H](CN(C)C(=O)Nc1ccccc1)[C@@H](C)CN([C@H](C)CO)C2=O	-1%	-9%	-4%	1%	-13%	-10
Cc1ccc(-c2cc(-c3ccccc3O)nc(N/N=C/c3cccnc3)n2)cc1	?	16µM*	12µM*	4%	1%	6
CCOc1ccc(C=C2SC(=O)N(CCN)C2=O)cc1	.	.	.	11%	.	.
Cc1ccccc1Cn1c(=N)n(CC(=O)c2ccc([N+](=O)[O-])cc2)c2ccccc21	20%	4.1µM*	5.2µM*	4%	-48%	.
COc1ccc(OC)c(CN2CCN(C(=O)c3cc(S(=O)(=O)Nc4ccccc4OC)ccc3C)CC2)c1	-2%	?	?	7%	-29%	i
CN(CCCn1ccc(NC(=O)OCc2ccccc2)nc1=O)CCc1ccccn1	-17%	-3%	2%	.	-24%	?
CC(=O)OC1CC2C(C)(C)C(O)CC[C@@]2(C)C2CC[C@@]3(C)C(c4ccoc4)OC(=O)C4O[C@@]43[C@]12C (stereo not given in full)	.	?	18µM*	19%[56.1 µM]	.	.
Cc1nn(-c2ccc(Cl)cc2)c(=O)c2ccccc12	-4%	-16%	?	3%	-1%	17
O=C(CCN1C(=O)C2C3C=CC(C4CC34)C2C1=O)Oc1cccc2cccnc12 (stereo not given)	5µM*	5.2µM*	3.3µM*	5%	6.3µM*	31
COc1cc(OC)cc(C(=O)N[C@H](C(=O)N2CCc3ccccc32)C(C)C)c1	?	?	?	0%	-27%	25
COc1ccc(CN(Cc2cccn2C)S(=O)(=O)c2cccc(C(F)(F)F)c2)cc1	14%	18µM*	?	1%	-20%	4
Cc1nn(-c2ccccc2)c(C)c1/C=N/NC(=O)CSc1nnc(-c2ccccc2)n1-c1ccc(Cl)cc1	-8%	?	26µM*	3%	-4%	?
Cc1ccc(CNC(=O)CN2C(=O)CSc3ccc(S(=O)(=O)N4CCCCC4)cc32)cc1	-4%	-26%	8%	3%	-10%	?
CCCCCCCCCC[n+]1ccc(/C=C/c2c[nH]c3ccccc23)c2ccccc21	7.1µM*	1.6µM*	2µM*	.	13µM*	.
Cc1nn2c(N3CCN(C4CCCC4)CC3)cc(C(C)(C)C)nc2c1-c1ccccc1	-1%	-15%	-9%	-5%	-6%	7
COc1ccc(OC)c(NC(=O)c2ccccc2NS(=O)(=O)c2cccc3cccnc23)c1	16%	3%	29µM*	3%	-6%	5
COc1ccc(OC)c(CN2CCN(C(=O)c3cccc(S(=O)(=O)Nc4ccc(C)cc4)c3)CC2)c1	?	26µM*	?	3%	-17%	-53*
CCN1C(=O)C(CC(=O)Nc2ccccc2Cl)N(NC(=O)c2cccc(F)c2)C1=S (stereo not given)	-10%	?	-3%	5%	-11%	7
N#Cc1c(NCc2ccccc2)ccnc1Cl	-1%	?	21µM*	.	21%	6
CCCCCCCCCCCCCCCC(=O)OC[C@H](O)[C@H]1OC(=O)C(O)=C1O	.	10%	-2%	.	.	.
CC(=O)c1cc(C#N)c(SCC(=O)OC(C)C)nc1C	-1%	?	?	0%	-20%	11
CC1CC2C(C(O)CC3(C)C2CCC3(O)C(=O)CO)C2(C)C=CC(=O)C=C12 (stereo not given)	36%	-1%	-9%	.	5%	.
Cc1ccc(-n2cc(CNC(C)c3cnn(C)c3C)c(-c3ccc(F)cc3)n2)cc1 (stereo not given)	13µM*	5.2µM*	2.9µM*	.	-73%	?
Oc1ccc(N=Nc2c(O)ccc3ccccc23)cc1	?	18µM*	?	10%	14µM*	-51*
SMILES	TGFb inhibitor	TDP1 cell CPT	DT40 TDP1 no CPT	TDP1 inh	HepG2 tox	IL1B secr inh
O=S(=O)(NC1CCCCCC1)c1cccc(Cl)c1	-10%	?	?	-6%	-14%	?
Cc1ccc(-c2nnc(-c3ccccc3)c(N3CCOCC3)n2)cc1	60%	?	16µM*	7%	-40%	15
O=C1OC(c2ccc(F)cc2)=N/C1=C\C=C/c1ccccc1	12%	-1%	3%	.	-1%	10
O=C(c1cc(-c2ccccn2)nc2ccccc12)N1CCN(c2ncccn2)CC1	4%	-26%	?	-8%	-1%	4
CCOC(=O)C1CCN(C(=O)CSc2n[nH]c(-c3ccccc3Cl)n2)CC1	?	?	?	5%	-31%	.
C[C@H](N)C(=O)N1CCC(C(=O)N[C@@H](Cc2ccccc2)C(=O)Nc2ccc(F)cc2)CC1	-1%	-2%	-8%	.	-2%	-5
CCN(CCC#N)c1ccc(/C=C/c2ccnc3ccccc23)cc1	?	?	20µM*	.	-44%	.
O=C1COc2ccccc2C(c2nc3ccccc3[nH]2)N1Cc1ccccc1 (stereo not given)	.	?	16µM*	.	.	12
Nc1nc2c(ncn2C2CC(O)C(CO)O2)c(=O)[nH]1 (stereo not given)	.	10µM*	5.8µM*	9%[56.1 µM]	.	.
Cc1sc(NC(=O)C2c3ccccc3Oc3ccccc32)c(C(=O)OC(C)C)c1C	0%	18µM*	?	4%	-3%	.
COc1cccc(NC(=O)CN(C)CC(=O)Nc2ccc(C)c(S(=O)(=O)N3CCOCC3)c2)c1	-3%	-26%	-11%	.	-3%	-13
O=C(CSc1nnc(NC(=O)c2c(F)cccc2Cl)s1)Nc1ccccc1F	-1%	5%	2%	4%	3%	i
COc1ccc(N(CC(=O)Nc2ccccc2C(F)(F)F)C2=NC3CS(=O)(=O)CC3S2)cc1 (stereo not given)	-2%	-20%	?	.	-20%	-60*
CCCn1c(/C=C/c2ccccc2)nc2ccccc21	8%	?	23µM*	-4%	-23%	-21
O=C(CCCCCNc1nc(=S)[nH]c2ccccc12)NCCc1ccccc1	-6%	?	?	5%	-15%	27
CCCSc1ccc([C@@H]2[C@H]3C(=O)N(CC)C(=O)[C@H]3[C@]3(C(=O)OC)CCCN23)cc1OC	?	?	?	.	-1%	-8
O=C(Cn1cnc2ccccc21)c1ccc(Br)cc1	3%	2%	-7%	6%	-22%	-16
CN(C1=C(N2CCOCC2)C(=O)c2ccccc2C1=O)c1ccccc1	10µM*	13µM*	16µM*	14%	-2%	-86*

Bioassay records deposited in PubChem by National Center for Advancing Translational Sciences (NCATS).
